PrPC TRFRET: inhibitors of human cell surface prion protein PrPC, primary screen, cell-based, TR-FRET. Major prion protein (Homo sapiens), P04156. TR-FRET read-out. inhibition, % at 13.8 µM. hit rate 0.43% among 370,000. AID 720596, 2013; in the data active means inhibition above about 24%; further: 0% = median of the test wells and 100% = reference compound wells
Mtb FBA inh: Mtb FBA enzyme inhibitors, primary screen, biochemical, fluorescence, strain H37Rv | Fructose-bisphosphate aldolase (Mycobacterium tuberculosis (strain ATCC 25618 / H37Rv)), … | AID 588726, 2011 | purified M. tuberculosis FBA, fluorescence read-out | hit rate 2.3% among 360,000 | inhibition, % at 1 µM; in the data active means inhibition above about 27%;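 further: 0% = vehicle and 100% = reference inhibitor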
BJeLR viability: MLPCN primary cell-based screen for lethality selective to Ras in HRASV12 cells | hit rate 0.17% among 300,000 | BJeLR (HRASV12) viability, CellTiter-Glo ATP luminescence, 48 h | inhibition, % (no concentration beside the values) | AID 1554, 2009; in the data active means inhibition above about 50%
RecA splice inh: Mtb RecA intein splicing inhibitors, primary screen, biochemical, fluorescence, HTS; Protein RecA (Mycobacterium tuberculosis (strain ATCC 25618 / H37Rv)), P9WHJ3; cell-free RecA intein splicing; inhibition, % (test concentration not listed); hit rate 0.75% among 290,000; in the data active means inhibition above about 30%;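 further: 0% = vehicle wells and 100% = reference inhibitor control wells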
Target sequence (P9WHJ3 whole entry, looked up, canonical isoform): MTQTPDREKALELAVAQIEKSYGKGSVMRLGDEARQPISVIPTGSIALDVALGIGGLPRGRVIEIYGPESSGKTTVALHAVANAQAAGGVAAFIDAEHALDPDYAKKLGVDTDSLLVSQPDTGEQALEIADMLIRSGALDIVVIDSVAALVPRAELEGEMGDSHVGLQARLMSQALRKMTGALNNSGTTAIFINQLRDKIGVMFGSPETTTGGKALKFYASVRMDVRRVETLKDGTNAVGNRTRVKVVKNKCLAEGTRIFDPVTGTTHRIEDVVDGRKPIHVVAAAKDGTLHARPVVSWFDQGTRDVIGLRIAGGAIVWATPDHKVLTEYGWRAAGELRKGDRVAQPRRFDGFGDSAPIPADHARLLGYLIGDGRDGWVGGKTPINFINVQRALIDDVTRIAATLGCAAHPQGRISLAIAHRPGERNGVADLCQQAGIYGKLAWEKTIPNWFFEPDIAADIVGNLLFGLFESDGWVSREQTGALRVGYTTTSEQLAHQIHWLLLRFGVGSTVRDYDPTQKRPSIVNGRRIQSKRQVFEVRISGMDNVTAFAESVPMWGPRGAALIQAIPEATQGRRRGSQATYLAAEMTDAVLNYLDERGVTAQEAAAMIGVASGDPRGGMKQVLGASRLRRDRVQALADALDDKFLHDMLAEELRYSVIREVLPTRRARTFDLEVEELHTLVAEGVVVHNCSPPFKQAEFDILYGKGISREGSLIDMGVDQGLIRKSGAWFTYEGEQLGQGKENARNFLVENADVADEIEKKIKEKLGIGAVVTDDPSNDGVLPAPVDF
GDH-TPI inh: GDH-TPI coupling enzyme inhibitors, primary screen, artefact control for M. tuberculosis FBA inhibitor project, biochemical, absorbance, full deck; GDH-TPI coupled enzyme counterscreen, NADH absorbance; inhibition, % at 4.8 µM; hit rate 1.2% among 360,000; in the data active means inhibition above about 30%;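 further: 0% = DMSO wells and 100% = wells lacking the enzyme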
GFP chromophore: counter-screen: blocks GFP chromophore formation, dose response, counter-screen, biochemical, fluorescence, homogeneous; shares compounds with RecA splice inh; cell-free GFP chromophore formation; EC50, µM; hit rate 83% among 2,100; AID 434968, 2010; call rule not given here
* marks the source's active call; other numbers are inactive results; x = no result given. Sampled rows, rich in hits. Any-hit rate of the full collection: about 4.2%.

SMILES | PrPC TRFRET | Mtb FBA inh | BJeLR viability | RecA splice inh | GDH-TPI inh | GFP chromophore
CC(CNc1ccccc1O)C(=O)O (stereo not given) | -20 | 0 | -16 | 50* | 2 | 17*
COc1cccc(CNC(=S)Nc2ccc3c(c2)c(=O)n(C)n3Cc2csc(C)n2)c1 | 14 | 18 | x | x | 5 | x
O=C(c1cccs1)C1CCN(c2ncnc3sccc23)CC1 | 17 | x | x | x | x | x
CN(CCOC(=O)c1occ2ccccc12)C1CN(Cc2cn(Cc3ccccc3Cl)nn2)S(=O)(=O)C1 (stereo not given) | -3 | x | x | x | x | x
O=C(OCn1ncc(Cl)c(Cl)c1=O)c1cccc(C(F)(F)F)c1 | x | -1 | 2 | 94* | -4 | 1.6*
Nc1ccc(O)c2ccccc12 | x | x | 3 | 88* | x | 11*
COc1ccc(/C=C2/CN(Cc3ccc(OC)cc3OC)C3=N[C@H](c4ccccc4)CC(=O)N32)cc1 | -2 | x | x | x | x | x
O=C(N/N=C/c1ccc(OC(=O)c2ccco2)cc1)c1ccc[n+]([O-])c1 | 0 | -2 | 5 | 32* | 36* | >38
O=C(O)c1ccc(NC2=C(n3nnc4ccccc43)C(=O)c3ccccc3C2=O)cc1 | -71 | -1 | -4 | 88* | 14 | 5.6*
COc1ccc(CN(CCN2CCOCC2)C(=O)c2cc(F)ccc2F)cc1OC | 1 | x | x | x | x | x
COc1ccc(/C=C/C(=O)N2CCOCC2)cc1OC | 3 | 5 | -1 | 0 | 21 | x
O=C(Cn1c(=O)n(Cc2ccco2)c(=O)c2cc(Cl)ccc21)NCC1CCCO1 (stereo not given) | -2 | 6 | 0 | 0 | -3 | x
C=C1CCC2C(C)(C)[C@@H](O)CC[C@@]2(C)[C@@H]1COc1ccc2ccc(=O)oc2c1 (stereo not given in full) | -22 | 24 | 2 | 4 | 15 | x
CCOC(=O)c1ccc(CC2S/C(=C(\C#N)C(C)=O)NC2=O)cc1 (stereo not given) | 1 | 2 | 0 | 82* | 27 | >38
CCOC(=O)c1ccc(N/C=C2\CCCCC2=O)cc1 | 10 | 0 | 5 | -5 | 24 | x
CCCCC(=O)NC(c1cccc([N+](=O)[O-])c1)c1c(OC(C)=O)ccc2ccccc12 (stereo not given) | 3 | -1 | -1 | 35* | -4 | >38
COC1=CC(=O)C(O)=C(CCCCCCC/C=C/CCCCCCCC2=C(O)C(=O)C=C(OC)C2=O)C1=O | x | 2 | 3 | 76* | 9 | 2.1*
C[C@H]1CN([C@@H](C)CO)C(=O)CCCn2nncc2CO[C@@H]1CN(C)C(=O)Nc1ccccc1F | 3 | x | x | x | x | x
Cc1cccc(Nc2nc3c(s2)CCCC3)c1 | 3 | -1 | -16 | 2 | -2 | x
COc1ccc(C2C(C#N)=C(N)Oc3n[nH]c(C)c32)cc1Cn1nnc2ccccc21 (stereo not given) | -4 | 0 | x | 61* | 5 | 13*
CCOC(=O)[C@]12CCCC=C1N(CCCOC)C(=O)[C@@H]2CC(=O)NCCc1ccccc1OC | -3 | x | x | x | x | x
COc1cccc(CNC(=O)c2ccc(S(=O)(=O)N3CCOCC3)cc2)c1 | 0 | -1 | x | x | 7 | x
O=S(=O)(NCCNS(=O)(=O)c1c(F)cccc1F)c1ccc2c(c1)OCCO2 | 0 | 1 | x | x | -1 | x
CSc1nnc(NC(=O)c2nc(S(=O)(=O)Cc3ccccc3F)ncc2Cl)s1 | 2 | -3 | 7 | 76* | 7 | 23*
O=C(c1ccc(F)cc1F)N1CCC(Oc2cccnc2)CC1 | 7 | x | x | x | x | x
SMILES | PrPC TRFRET | Mtb FBA inh | BJeLR viability | RecA splice inh | GDH-TPI inh | GFP chromophore
CC(=O)Nc1cccc(C2=CC(c3ccco3)n3ncnc3N2)c1 (stereo not given) | x | x | 6 | -292 | x | x
N#CC1=C(N)Oc2n[nH]c(-c3ccccc3)c2C1c1cccc(OC(=O)N2CCOCC2)c1 (stereo not given) | 3 | -4 | x | 68* | 17 | 10*
CCOC(=O)CSCCOc1ccc(C=C2C(=O)NC(=O)NC2=O)cc1OC | -4 | -1 | 0 | 73* | -2 | >38
COc1ccc2ccc3c(c2c1)N=C[C@]1(O3)N(C)c2ccccc2C1(C)C | -3 | 3 | 5 | 89* | 12 | 12*
O=C1C=C(Nc2cccc3cccnc23)c2ccccc2C1=O | -18 | 1 | 45 | 90* | -5 | 3.6*
CC(=O)N(C1=C(Cl)C(=O)c2ccccc2C1=O)C1CCCCC1 | -11 | 0 | 33 | 92* | 5 | 1.3*
N#Cc1cc(-c2ccccc2)nc(Oc2ccccc2)n1 | -2 | 0 | 5 | 60* | 5 | 33*
N#CC1=C(N)Oc2n[nH]c(-c3ccc(F)cc3)c2C1c1cccc(OC(=O)N2CCOCC2)c1 (stereo not given) | -8 | -1 | -1 | 80* | 7 | 11*
O=C(O)c1ccc(N/N=C/c2ccc(C(F)(F)F)cc2)cc1 | 14 | -2 | -12 | 10 | 26 | x
COc1cccc(NC(=S)/C(=C(\[O-])c2ccc(OC(F)F)cc2)[n+]2ccccc2)c1 | -7 | 3 | 2 | 37* | 8 | 35*
COCCN1C(=O)C2=C(C1=O)C1N(C)c3ccccc3[C@@]13C[C@@H](CO)N(S(=O)(=O)c1ccc(OC)cc1)C3=N2 (stereo not given in full) | -4 | x | x | x | x | x
Cc1nnc(NC(=O)c2nc(S(=O)(=O)Cc3ccccc3C)ncc2Cl)s1 | -7 | 3 | 8 | 67* | 14 | >38
COc1ccc(-c2cc(C(F)(F)F)nc(S(=O)(=O)CCCC(=O)Nc3cccc(O)c3)n2)cc1OC | -3 | 0 | -28 | 62* | 9 | 19*
CCN(CC)S(=O)(=O)c1ccc(NC(=S)Nc2ccccc2)cc1 | 0 | 2 | 1 | 1 | 16 | x
O=C(NCCc1c[nH]c2ccccc12)OCc1cn(Cc2ccccc2Cl)nn1 | 4 | x | x | x | x | x
COc1ccccc1CCn1cnc(-c2cccc(Br)c2)c1C(C)C | 9 | x | x | x | x | x
CCc1ccc(NC(=O)C(=O)N/N=C(\C)CC(=O)Nc2ccccn2)cc1 | 0 | 6 | 9 | 36* | -3 | >38
Cc1nn(-c2ccccc2)c2c1C(c1ccncc1)C(C#N)=C(N)O2 (stereo not given) | -14 | -1 | -3 | 38* | 3 | 17*
COc1cc(C2(c3ccc(O)c(OC)c3)C(=O)Nc3c(Br)cc(Br)cc32)ccc1O | 0 | -1 | -12 | 49* | -2 | 12*
Oc1cccc(C=Nc2cccc3ccccc23)c1O | -4 | 0 | -15 | 31* | 20 | 15*
N#CCC(=O)N/N=C/c1cn(Cc2ccccc2C#N)c2ccccc12 | 1 | 4 | -8 | x | 21 | x
CCCCCCCCCCOC(=O)Cn1c(COc2ccccc2)[n+](C)c2ccccc21 | 22 | -1 | 5 | 47* | -1 | 12*

Screening data deposited in PubChem by several laboratories.
